Among the test systems are K-562 leukemia; MALME-3M melanoma; MDA-MB-231 breast; RXF 393 renal; SF-268 CNS; SF-295 CNS; SF-539 CNS; UACC-257 melanoma; M14 melanoma; HCT-15 colon; HT29 colon; SNB-75 CNS; SNB-19 CNS; U251 CNS; PC-3 prostate; SK-MEL-5 melanoma; LOX IMVI melanoma; SK-MEL-28 melanoma; SK-MEL-2 melanoma; UACC-62 melanoma.
Test in all cases: NCI-60 one-dose screen, 48 h (100 = growth as untreated, 0 = no growth, -100 = all killed)
Details in all cases: 10 µM unless noted

The panel holds about 83,000 compounds, 20% with a hit somewhere; the sample as a whole holds those more often.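 Each cell line was grown in a 96-well plate and treated with one concentration of compound for 48 hours. Values below 10 were considered active.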 Values without a mark were called inactive. The source made the active and inactive calls.

In PubChem BioAssay (NCI) one finds growth data, which are given here for nine compounds.

For the compound `CCN1C(=S)N(c2ccccc2)C2NC(=O)N(/N=C/C=C/c3ccccc3OC)C21` (stereo not given), the growth with K-562 leukemia is 59.2%; in the experiment with MALME-3M melanoma, 87.2%; with MDA-MB-231 breast, 71.9%; with RXF 393 renal, 92.4%; with SF-268 CNS it was 93.9%; with SF-295 CNS, 87.9%. Also, the growth is 86.3% in the experiment with SF-539 CNS; 102% in the experiment with UACC-257 melanoma; 92.6% in the experiment with M14 melanoma; 67.6% in the experiment with HCT-15 colon; 98.8% in the experiment on HT29 colon; 71.8% in the experiment with SNB-75 CNS. In addition, the growth in the experiment with SNB-19 CNS was 87.6%; in the experiment on U251 CNS, 89.4%; in the experiment on PC-3 prostate it was 90.3%; in the experiment with SK-MEL-5 melanoma it was 92.4%; in the experiment with LOX IMVI melanoma, 75.4%; in the experiment on SK-MEL-28 melanoma, 95.3%. For the same compound, the growth in the experiment with SK-MEL-2 melanoma is 120%.
As to `Clc1ccc(Cc2nnc3sc(-c4cccnc4)nn23)cc1`, the growth with K-562 leukemia was 87.1%; in the experiment on MALME-3M melanoma it was 108%; in the experiment on MDA-MB-231 breast, 93.6%; in the experiment with RXF 393 renal it was 85.9%; in the experiment on SF-268 CNS it was 96.4%; with SF-295 CNS, 99.9%. Further, the growth was 92.5% in the experiment on SF-539 CNS; 109% with UACC-257 melanoma; 106% in the experiment with M14 melanoma; 99.6% with HCT-15 colon; 102% in the experiment with HT29 colon; 94.4% with SNB-75 CNS. In addition, the growth is 93.3% in the experiment with SNB-19 CNS; 99% in the experiment with U251 CNS; 101% in the experiment on PC-3 prostate; 96.4% with SK-MEL-5 melanoma; 96.7% in the experiment with LOX IMVI melanoma; 109% with SK-MEL-28 melanoma. Besides, the growth in the experiment on SK-MEL-2 melanoma is 113%.
Turning to `COc1ccc(NC(=O)c2sc3nc(-c4cnccn4)cc(-c4cccs4)c3c2N)cc1`, the growth in the experiment on K-562 leukemia is 54.5%; in the experiment with MALME-3M melanoma it was 86.5%; with MDA-MB-231 breast it was 79.7%; in the experiment with RXF 393 renal, 31.7%; with SF-268 CNS, 81%; in the experiment with SF-295 CNS it was 84%. For the same compound, the growth is -14.2% (active) in the experiment with SF-539 CNS; 85.1% in the experiment on UACC-257 melanoma; 81.2% in the experiment with M14 melanoma; 66.5% in the experiment with HCT-15 colon; 67.1% in the experiment with SNB-75 CNS; 93.6% with SNB-19 CNS. In addition, the growth with U251 CNS is 55.5%; with PC-3 prostate, 82.7%; with SK-MEL-5 melanoma, 59.4%; with UACC-62 melanoma, 32.7%; in the experiment with LOX IMVI melanoma it was 18.4%; with SK-MEL-28 melanoma, 84.3%. The growth with SK-MEL-2 melanoma was 86.6%.
Turning to `COc1ccc(Cc2nn(CC(=O)N/N=C/c3ccc(Cl)cc3)c(=O)c3c(C)noc23)cc1`, the growth was 96.3% with K-562 leukemia; 95% in the experiment with MALME-3M melanoma; 76.2% with MDA-MB-231 breast; 77.7% in the experiment with RXF 393 renal; 83.9% in the experiment with SF-268 CNS; 69.3% in the experiment with SF-295 CNS. Further, the growth was 58.7% in the experiment on SF-539 CNS; 90.9% in the experiment on UACC-257 melanoma; 89.9% in the experiment on M14 melanoma; 88.3% with HCT-15 colon; 92.4% with HT29 colon; -4.27% (active) in the experiment with SNB-75 CNS. Moreover, the growth in the experiment with SNB-19 CNS was 67.5%; with U251 CNS, 71.4%; with PC-3 prostate, 78.9%; in the experiment with UACC-62 melanoma, 99.2%; in the experiment on SK-MEL-28 melanoma, 97.9%.
In the case of `CC(C)(C)Nc1nc2c(OCCc3ccccc3)cccn2c1-c1cccc(F)c1`, the growth with K-562 leukemia is 1.65% (active); with MALME-3M melanoma, -10.8% (active); in the experiment with MDA-MB-231 breast, -40.9% (active); in the experiment with RXF 393 renal, -43% (active); in the experiment with SF-268 CNS, 18.8%; with SF-295 CNS, -38.2% (active). Also, the growth is -62.6% (active) in the experiment on SF-539 CNS; 1.34% (active) with UACC-257 melanoma; -3.59% (active) in the experiment on M14 melanoma; -60.2% (active) with HCT-15 colon; 33.2% with SNB-75 CNS; 20.4% in the experiment with SNB-19 CNS. In addition, the growth in the experiment on U251 CNS is -43.8% (active); with PC-3 prostate it was -4.7% (active); in the experiment on SK-MEL-5 melanoma it was -82.4% (active); in the experiment on UACC-62 melanoma, -7.68% (active); in the experiment with LOX IMVI melanoma it was -83.1% (active); in the experiment on SK-MEL-28 melanoma, 15%.
With `O=c1[nH]c2ccc(Cl)cc2cc1CSc1ccccc1Nc1nccc(-c2ccc(Cl)cc2)n1`, the growth with K-562 leukemia is 71.6%; in the experiment on MALME-3M melanoma, 90.4%; with MDA-MB-231 breast, 94.3%; in the experiment on RXF 393 renal it was 84.7%; in the experiment with SF-268 CNS, 81.5%; in the experiment on SF-295 CNS, 96.3%. The growth was 89.1% in the experiment with SF-539 CNS; 100% in the experiment on UACC-257 melanoma; 102% in the experiment with M14 melanoma; 91.5% in the experiment with HCT-15 colon; 76.6% with SNB-75 CNS; 95% in the experiment with SNB-19 CNS. Also, the growth in the experiment with U251 CNS was 79.7%; in the experiment with PC-3 prostate it was 69%; in the experiment with SK-MEL-5 melanoma it was 95.1%; in the experiment with UACC-62 melanoma it was 75.9%; in the experiment on LOX IMVI melanoma, 98.4%; in the experiment on SK-MEL-28 melanoma, 106%. For the same compound, the growth in the experiment with SK-MEL-2 melanoma was 129%.
`O=C(N/N=C/c1ccc[nH]1)c1[nH]c2ccc(Br)cc2c1-c1ccccc1`: the growth in the experiment on K-562 leukemia was 3.06% (active); in the experiment with MALME-3M melanoma it was 45.1%; in the experiment with MDA-MB-231 breast, 14%; in the experiment on RXF 393 renal, 53.2%; in the experiment with SF-268 CNS, 25.3%; in the experiment with SF-295 CNS, 7.67% (active). Also, the growth is 14.2% in the experiment on SF-539 CNS; 30.3% with UACC-257 melanoma; 13.2% in the experiment on M14 melanoma; 9.42% (active) in the experiment on HCT-15 colon; 6.16% (active) with HT29 colon; 27.3% in the experiment with SNB-75 CNS. Further, the growth with SNB-19 CNS was 30.6%; in the experiment on U251 CNS it was 21.8%; with PC-3 prostate, 15.2%; in the experiment with SK-MEL-5 melanoma, -34.3% (active); in the experiment with SK-MEL-28 melanoma it was 61.2%; in the experiment on SK-MEL-2 melanoma it was 31.9%.
Turning to `Cc1ccc2c(n1)C(=O)C(Cl)=C(Nc1cccc(C(C)C)c1)C2=O`, the growth in the experiment on K-562 leukemia is 3.49% (active); in the experiment on MALME-3M melanoma it was 83.8%; in the experiment on MDA-MB-231 breast, 45.8%; in the experiment on RXF 393 renal it was 73.1%; with SF-268 CNS, 80.9%; with SF-295 CNS, 70.1%. Further, the growth in the experiment on SF-539 CNS was 80.7%; in the experiment on UACC-257 melanoma, 1.85% (active); in the experiment with M14 melanoma, 44.7%; with HCT-15 colon, 32.4%; in the experiment with HT29 colon, 97%; with SNB-75 CNS, 68.6%. Moreover, the growth is 71.7% in the experiment on SNB-19 CNS; 60.3% in the experiment with U251 CNS; 57.9% in the experiment on PC-3 prostate; 87.1% in the experiment with UACC-62 melanoma; 63.1% with SK-MEL-28 melanoma; 47.2% with SK-MEL-2 melanoma.
For the compound `Nc1nc(N)c2c(n1)NC(c1ccc(C(F)(F)F)cc1)CC(c1ccc(Nc3nc(NCCO)nc(Nc4ccc(Cl)cc4)n3)cc1)=N2` (stereo not given), the growth in the experiment with K-562 leukemia was 1.08% (active); with MALME-3M melanoma it was -79% (active); in the experiment with MDA-MB-231 breast it was -59.4% (active); in the experiment on RXF 393 renal, -78.8% (active); with SF-268 CNS, -29.4% (active); with SF-295 CNS, -79.5% (active). Besides, the growth was -86.2% (active) with SF-539 CNS; 74.1% in the experiment with UACC-257 melanoma; -86.9% (active) in the experiment with M14 melanoma; -54.4% (active) with HCT-15 colon; -66.6% (active) in the experiment with HT29 colon; 35.4% in the experiment with SNB-75 CNS. Further, the growth is -79.1% (active) in the experiment with SNB-19 CNS; -22.3% (active) with U251 CNS; -31.5% (active) in the experiment with PC-3 prostate; -92.8% (active) in the experiment with SK-MEL-5 melanoma; -94.6% (active) with SK-MEL-28 melanoma; -80.3% (active) in the experiment with SK-MEL-2 melanoma.
